# According to PubChem BioAssay (NCI):
# Values joined by “and” are separate entries in the source; they are usually repeats but may differ in a detail not shown here. Equal values may be shown once. About 79,000 compounds went through this panel and 15% of them were active in at least one assay; those are over-represented in the sample as a whole. Some compounds were tested as several samples or in several runs, with calls that do not always agree. Active and inactive are the calls of the source. No stated cut-off is given here; in the data, active means growth inhibition above about 70%; inactive means the rest.
# Assay: NCI Yeast Anticancer Drug Screen. Data for the cln2 rad14 strain (AID 165);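 further: 0% = growth equal to vehicle treated cultures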
# Details: S. cerevisiae cln2 rad14 strain, at 5.0 µM (retest, dose inferred, filed as 0.5), stronger effect = higher value
# Procedure, shortened: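 Strain: cln2 rad14 yeast, altered in cell cycle control and DNA damage repair. Read-out: growth inhibition vs vehicle.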
row,Structure (SMILES),growth inhibition
1,O=C1C(CN2CCCCC2)CCCC1CN1CCCCC1 (stereo unspecified),-4% (inactive)
2,NC(=O)c1cc(Br)cc(Br)c1O,5% (inactive)
3,CN(C)c1ccc(/C=C/c2ccc3ccccc3[n+]2C)cc1,3% (inactive)
4,C1=C(CN2CCCCC2)COc2ccccc21,0% (inactive)
5,O=C1Nc2ccccc2C1(O)C/C(=N/O)c1ccc2ccccc2c1 (stereo unspecified),52% (inactive)
6,CC(C)(S)C(N)C(=O)O (stereo unspecified),4% (inactive)
7,COC(=O)[C@@H](NS(=O)(=O)CC12CCC(CC1)C2(C)C)C(C)(C)C,6% (inactive)
8,CN(CCN1C(=O)c2cccc3cccc(c23)C1=O)CCN1C(=O)c2cccc3cccc(c23)C1=O,15% (inactive)
9,CN(C)CCCN=c1c2ccccc2n(O)c2cccc([N+](=O)[O-])c12,11% (inactive)
10,O=C(/C=C/c1ccc(Cl)cc1)NC1C=Nc2ccc([N+](=O)[O-])cc2NC1=O (stereo unspecified),13% (inactive)
11,O=C(CC(=O)CC(O)(c1ccccc1)c1ccccc1)CC(=O)c1ccccc1,-11% (inactive)
12,O=C(c1ccc(Cl)cc1)C(O)c1ccc(Cl)cc1 (stereo unspecified),-8% (inactive) and 7% (inactive)
13,COc1ccc2c(c1)C(Cc1ccc(Oc3ccc(CC4c5cc(OC)ccc5CC[N+]4(C)C)cc3)cc1)[N+](C)(C)CC2 (stereo unspecified),-4% (inactive)
14,O=C(NO)c1cccnc1,1% (inactive)
15,Oc1c(Cl)c(Cl)c(Cl)c2ccccc12,39% (inactive)
16,CSC1SCC2C(=O)N(C)C(C(C)C)C(=O)OCC(NC(=O)c3cnc4ccccc4n3)C(=O)NC(C)C(=O)N(C)C1C(=O)N(C)C(C(C)C)C(=O)OCC(NC(=O)c1cnc3ccccc3n1)C(=O)NC(C)C(=O)N2C (stereo unspecified),8% (inactive) and 94% (active)
17,O=C(O)C1(Cc2ccccc2)Cc2cc3c(cc2C1)CCC3,2% (inactive)
18,CC1=C(C(=O)Nc2c(C)cccc2C)C(c2ccc3c(c2)OCO3)C(C(=O)Nc2c(C)cccc2C)=C(C)N1,16% (inactive)
19,COc1cc2c(c3c1/c(=N/N(C)C)c1ccccc1n3C)C=CC(C)(C)O2,-10% (inactive)

row,Structure (SMILES),growth inhibition
1,CC(=O)Nc1nc(N)c2ncn(C3OC(C(O)CO)C(O)C3O)c2n1 (stereo unspecified),1% (inactive)
2,CC(C)(Cc1nocc1C(C)(C)CC#N)c1cc(CC(C)(C)C2(C)OCCO2)no1,2% (inactive)
3,CCOC(=O)c1c[nH]c2c(ccc3cccnc32)c1=O,3% (inactive) and -3% (inactive)
4,Cc1ncc(C[n+]2cccc(CCO)c2C)c(N)n1,1% (inactive) and 9% (inactive)
5,Clc1ccc2c(c1)[nH]c1c2nc2ccccn21,47% (inactive)
6,O=C(O)c1ccccc1C(=O)O,4% (inactive)
7,COC1/C=C/OC2(C)Oc3c(C)c(O)c4c(c3C2=O)C(=O)C=C(NC(=O)/C(C)=C\C=C\C(C)C2OC(C)(C)OC(C2C)C(C)C(OC(C)=O)C1C)C4=O (stereo unspecified),1% (inactive)
8,CCN(CC)CCCn1c2cc(=O)c(=O)cc-2[nH]c2cc(C)ccc21,5% (inactive)
9,O=[N+]([O-])c1ccc(N/N=C/CC(O)(C(F)(F)F)C(F)(F)F)c([N+](=O)[O-])c1,25% (inactive)
10,OCc1ccccc1C(c1ccccc1)c1ccccc1,8% (inactive)
11,COc1ccc2[nH]c3c(C)c4ccncc4c(C)c3c2c1,21% (inactive)
12,CC(C)CCC[C@@H](C)[C@H]1CC[C@H]2[C@@H]3CC=C4N5CCCN=C5CC[C@]4(C)[C@H]3CC[C@]12C,0% (inactive)
13,CC(C)CCCC(C)C1CCC2C3CC=C4CC([n+]5cccc6ccccc65)CCC4(C)C3CCC12C (stereo unspecified),39% (inactive)
14,O=C1/C(=C/c2ccc(Cl)cc2)CNC/C1=C\c1ccc(Cl)cc1,69% (inactive) and 44% (inactive)
15,CCn1c2ccccc2c2ccc(N=Cc3ccc(N(C)C)cc3)cc21,0% (inactive)
16,O=C1NC(=O)c2cc([N+](=O)[O-])ccc21,-5% (inactive)
17,O=c1[nH]c(SCc2c(Cl)c(Cl)c(Cl)c(Cl)c2Cl)nc(=S)[nH]1,-36% (inactive)
18,Cn1c2nc3ccccc3c-2cc2ccccc21,41% (inactive)
19,O=Cc1cc(Br)ccc1O,8% (inactive) and -3% (inactive)

# Same assay, conditions: S. cerevisiae cln2 rad14 strain, at 50.0 µM (retest, dose inferred, filed as 5.0), stronger effect = higher value
row,Structure (SMILES),growth inhibition
1,O=C1C(CN2CCCCC2)CCCC1CN1CCCCC1 (stereo unspecified),6% (inactive)
2,NC(=O)c1cc(Br)cc(Br)c1O,87% (active)
3,CN(C)c1ccc(/C=C/c2ccc3ccccc3[n+]2C)cc1,98% (active)
4,C1=C(CN2CCCCC2)COc2ccccc21,28% (inactive)
5,O=C1Nc2ccccc2C1(O)C/C(=N/O)c1ccc2ccccc2c1 (stereo unspecified),44% (inactive)
6,CC(C)(S)C(N)C(=O)O (stereo unspecified),-1% (inactive)
7,COC(=O)[C@@H](NS(=O)(=O)CC12CCC(CC1)C2(C)C)C(C)(C)C,48% (inactive)
8,CN(CCN1C(=O)c2cccc3cccc(c23)C1=O)CCN1C(=O)c2cccc3cccc(c23)C1=O,90% (active)
9,CN(C)CCCN=c1c2ccccc2n(O)c2cccc([N+](=O)[O-])c12,8% (inactive)
10,O=C(/C=C/c1ccc(Cl)cc1)NC1C=Nc2ccc([N+](=O)[O-])cc2NC1=O (stereo unspecified),93% (active)
11,O=C(CC(=O)CC(O)(c1ccccc1)c1ccccc1)CC(=O)c1ccccc1,94% (active)
12,O=C(c1ccc(Cl)cc1)C(O)c1ccc(Cl)cc1 (stereo unspecified),67% (inactive) and 28% (inactive)
13,COc1ccc2c(c1)C(Cc1ccc(Oc3ccc(CC4c5cc(OC)ccc5CC[N+]4(C)C)cc3)cc1)[N+](C)(C)CC2 (stereo unspecified),54% (inactive)
14,O=C(NO)c1cccnc1,0% (inactive)
15,Oc1c(Cl)c(Cl)c(Cl)c2ccccc12,94% (active)
16,CSC1SCC2C(=O)N(C)C(C(C)C)C(=O)OCC(NC(=O)c3cnc4ccccc4n3)C(=O)NC(C)C(=O)N(C)C1C(=O)N(C)C(C(C)C)C(=O)OCC(NC(=O)c1cnc3ccccc3n1)C(=O)NC(C)C(=O)N2C (stereo unspecified),98% (active) and 96% (active)
17,O=C(O)C1(Cc2ccccc2)Cc2cc3c(cc2C1)CCC3,2% (inactive)
18,CC1=C(C(=O)Nc2c(C)cccc2C)C(c2ccc3c(c2)OCO3)C(C(=O)Nc2c(C)cccc2C)=C(C)N1,16% (inactive)
19,COc1cc2c(c3c1/c(=N/N(C)C)c1ccccc1n3C)C=CC(C)(C)O2,60% (inactive)

row,Structure (SMILES),growth inhibition
1,CC(=O)Nc1nc(N)c2ncn(C3OC(C(O)CO)C(O)C3O)c2n1 (stereo unspecified),0% (inactive)
2,CC(C)(Cc1nocc1C(C)(C)CC#N)c1cc(CC(C)(C)C2(C)OCCO2)no1,-6% (inactive)
3,CCOC(=O)c1c[nH]c2c(ccc3cccnc32)c1=O,43% (inactive) and 41% (inactive)
4,Cc1ncc(C[n+]2cccc(CCO)c2C)c(N)n1,24% (inactive) and 18% (inactive)
5,Clc1ccc2c(c1)[nH]c1c2nc2ccccn21,95% (active)
6,O=C(O)c1ccccc1C(=O)O,7% (inactive)
7,COC1/C=C/OC2(C)Oc3c(C)c(O)c4c(c3C2=O)C(=O)C=C(NC(=O)/C(C)=C\C=C\C(C)C2OC(C)(C)OC(C2C)C(C)C(OC(C)=O)C1C)C4=O (stereo unspecified),89% (active)
8,CCN(CC)CCCn1c2cc(=O)c(=O)cc-2[nH]c2cc(C)ccc21,55% (inactive)
9,O=[N+]([O-])c1ccc(N/N=C/CC(O)(C(F)(F)F)C(F)(F)F)c([N+](=O)[O-])c1,98% (active)
10,OCc1ccccc1C(c1ccccc1)c1ccccc1,98% (active)
11,COc1ccc2[nH]c3c(C)c4ccncc4c(C)c3c2c1,99% (active)
12,CC(C)CCC[C@@H](C)[C@H]1CC[C@H]2[C@@H]3CC=C4N5CCCN=C5CC[C@]4(C)[C@H]3CC[C@]12C,54% (inactive)
13,CC(C)CCCC(C)C1CCC2C3CC=C4CC([n+]5cccc6ccccc65)CCC4(C)C3CCC12C (stereo unspecified),91% (active)
14,O=C1/C(=C/c2ccc(Cl)cc2)CNC/C1=C\c1ccc(Cl)cc1,85% (active) and 73% (active)
15,CCn1c2ccccc2c2ccc(N=Cc3ccc(N(C)C)cc3)cc21,45% (inactive)
16,O=C1NC(=O)c2cc([N+](=O)[O-])ccc21,-5% (inactive)
17,O=c1[nH]c(SCc2c(Cl)c(Cl)c(Cl)c(Cl)c2Cl)nc(=S)[nH]1,67% (inactive)
18,Cn1c2nc3ccccc3c-2cc2ccccc21,74% (active)
19,O=Cc1cc(Br)ccc1O,61% (inactive) and 30% (inactive)
